This is an account of results in PubChem BioAssay.

Calls of active or inactive are those of the source.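 The calls were made as follows, unless noted: active = compounds lowering colon cancer cell viability after pretreatment blocking the GSK3B kinase; inactive = the rest.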

Test [1] is described as follows: Wnt pathway potentiators raising nuclear beta-catenin – imaging, WNT3A-conditioned medium, mouse C2C12, NPC library, primary screen (AID 1117326; in the data active = nuclear beta-catenin stimulation mostly above about 4.2%, no sharp cut-off; inactive = mostly below about 10%). Conditions: stronger effect = higher value.
Test [2] can be described thus: stimulators of insulin release from INS-1E, primary screen, cell-based, 5 mM glucose, NPC library (AID 1117329;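 active = compound raises insulin release from rat beta cells at 5 mM glucose, no numeric limit stated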). As to conditions: rat INS-1E insulin secretion, at 10 µM, stronger effect = higher value.
The nature of test [3]: growth inhibition of GSK3B-pretreated HCT116 cells – cell-based, CellTiter-Glo, 0.2 to 20 µM (AID 1117336). As to conditions: HCT116 viability after GSK3B inhibitor, at 20 µM, stronger effect = higher value.
Test [4] is described as follows: inhibition of endothelial tube formation, primary screen, imaging, VEGF stimulated, CD31 staining, tube area, NPC library (AID 1117340;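 active = compound that reduces growth-factor-driven endothelial tube area in a mixed cell culture, no cutoff stated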). As to conditions: VEGF-stimulated ADSC/ECFC co-culture, at 10 µM, stronger effect = higher value.
Test [5] can be described thus: GLP1 release stimulators, primary, NCI-H716, NPC library (AID 1117341;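 active = compound raises GLP1 secretion from the human gut endocrine cells, with no numeric limit stated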). As to conditions: NCI-H716 cells, at 10 µM, stronger effect = higher value.
Test [6] can be described thus: HCT116 colon cancer cell growth inhibition, primary screen, CellTiter-Glo luminescence, NPC library (AID 1117342;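 active = compounds that lower survival of HCT116 colon cancer cells in the luminescence readout, no numeric limit stated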). As to conditions: at 20 µM (top of the series).
Test [7] is described as follows: reduced SW480 viability measured with CellTiter-Glo, NPC library, primary (AID 1117343;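 active = compounds that lower viability of the colon cancer cells in the luminescence readout, with no numeric limit stated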). As to conditions: CellTiter-Glo luminescence; at 20 µM (top of the series) unless noted.
The nature of test [8]: NPC library primary testing for decreased DLD-1 cell viability via CellTiter-Glo (AID 1117346;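 active = compounds that lower survival of DLD-1 colon cancer cells in the luminescence readout, no cutoff given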). Conditions: DLD-1 viability, CellTiter-Glo luminescence; at 20 µM (top of the series).
Test [9] has as its target NAD(+) hydrolase SARM1 (Homo sapiens) (UniProt Q6SZW1). Nature of the test: blocking NAD cleavage by SARM1 SAM-TIR – cell lysate, NAD-Glo luminescence (AID 1508614;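 active = compound whose remaining NAD level is above about 45 nM, limit read from the data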;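 also: higher remaining NAD means stronger inhibition of SARM1 NADase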). As to conditions: SAM-TIR HEK293T lysate NADase, at 1 µM, stronger effect = higher value.
Test [10] is described as follows: MELAS cybrid and Rieske KO viability enhancers – cell-based, MELAS cybrids, Rieske KO mouse fibroblasts, CellTiter-Glo, primary screen (AID 1508586;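 active = mean z-score across replicates of 1.96 or higher in either the MELAS or the Rieske mutant cell line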;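 also: z relative to plate mean and SD of compound and empty wells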). As to conditions: low glucose.
In test [11] the target is Mitogen-activated protein kinase 7 (Homo sapiens) (UniProt Q13164). Nature of the test: Gal4-ERK5 driven luciferase induction – cell-based, HTS, primary screen (AID 1508626;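 active = luciferase signal above three times the same-plate solvent-only control wells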;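 also: luciferase driven by Gal4-ERK5 fusion binding five Gal4 sites before minimal TATA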). Conditions: HeLa Gal4-ERK5 transactivation, 18 h, at 5 µM, stronger effect = higher value.
Test [12] is described as follows: compounds altering viability of human ES cells (AID 493140; call rule not given here;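 also: cells exposed to compounds for four days before counting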). Conditions: human embryonic stem cell survival screen; stronger effect = higher value.
[13] abbreviates: MELAS cybrid survival, CellTiter-Glo 48 h, stronger effect = higher value.
The mark [14] stands for this setting: Rieske KO mouse fibroblast survival, CellTiter-Glo 72 h.

Sequence of NAD(+) hydrolase SARM1 (Homo sapiens) (Q6SZW1 whole entry, looked up): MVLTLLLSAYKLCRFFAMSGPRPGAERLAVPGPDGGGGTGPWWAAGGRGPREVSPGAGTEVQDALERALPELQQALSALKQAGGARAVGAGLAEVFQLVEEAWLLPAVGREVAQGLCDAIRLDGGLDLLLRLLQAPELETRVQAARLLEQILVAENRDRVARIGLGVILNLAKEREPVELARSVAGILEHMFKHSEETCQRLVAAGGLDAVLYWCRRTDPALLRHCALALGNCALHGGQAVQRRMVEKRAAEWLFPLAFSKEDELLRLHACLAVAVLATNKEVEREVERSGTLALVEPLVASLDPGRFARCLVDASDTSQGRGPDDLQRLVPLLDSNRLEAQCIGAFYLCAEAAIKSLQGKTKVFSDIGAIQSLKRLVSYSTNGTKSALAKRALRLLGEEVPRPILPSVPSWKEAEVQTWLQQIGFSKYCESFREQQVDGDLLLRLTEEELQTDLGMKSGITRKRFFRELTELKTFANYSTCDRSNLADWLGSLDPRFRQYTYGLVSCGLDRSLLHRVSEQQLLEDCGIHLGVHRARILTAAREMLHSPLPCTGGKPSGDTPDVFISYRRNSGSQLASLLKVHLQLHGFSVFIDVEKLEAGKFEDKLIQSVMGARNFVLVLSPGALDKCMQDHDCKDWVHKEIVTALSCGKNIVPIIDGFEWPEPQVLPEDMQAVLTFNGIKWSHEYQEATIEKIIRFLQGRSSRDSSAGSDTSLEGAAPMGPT
Sequence of Mitogen-activated protein kinase 7 (Homo sapiens) (Q13164 whole entry, looked up, the tested form may be a part): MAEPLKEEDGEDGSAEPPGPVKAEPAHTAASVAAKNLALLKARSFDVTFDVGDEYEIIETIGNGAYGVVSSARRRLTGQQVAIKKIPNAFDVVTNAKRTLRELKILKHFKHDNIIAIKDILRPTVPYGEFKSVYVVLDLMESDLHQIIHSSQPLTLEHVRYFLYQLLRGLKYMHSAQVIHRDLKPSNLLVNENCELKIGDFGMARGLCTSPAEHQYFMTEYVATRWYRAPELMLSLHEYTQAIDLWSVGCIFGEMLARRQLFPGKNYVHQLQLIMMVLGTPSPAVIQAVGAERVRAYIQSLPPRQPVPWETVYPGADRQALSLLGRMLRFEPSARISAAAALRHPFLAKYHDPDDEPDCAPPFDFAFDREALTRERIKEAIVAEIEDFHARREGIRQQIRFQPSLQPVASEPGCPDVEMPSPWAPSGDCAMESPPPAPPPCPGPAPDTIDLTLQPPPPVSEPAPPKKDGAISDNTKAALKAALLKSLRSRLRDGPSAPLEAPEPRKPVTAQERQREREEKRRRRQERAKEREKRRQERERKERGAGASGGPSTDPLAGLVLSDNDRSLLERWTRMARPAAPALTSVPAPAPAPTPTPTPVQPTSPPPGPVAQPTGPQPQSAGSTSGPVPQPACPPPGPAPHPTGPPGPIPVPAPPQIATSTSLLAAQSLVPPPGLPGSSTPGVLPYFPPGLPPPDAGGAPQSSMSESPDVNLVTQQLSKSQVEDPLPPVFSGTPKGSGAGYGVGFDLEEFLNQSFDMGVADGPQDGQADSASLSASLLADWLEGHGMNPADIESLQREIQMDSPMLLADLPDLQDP

As for `COc1cc(O)c(C(=O)c2ccccc2)cc1S(=O)(=O)O`, the nuclear beta-catenin stimulation in [1] (at 10 µM) is -0.8% (inactive); in [1] (stimulation, at 2 µM) it was 0.1%. Moreover, the insulin secretion stimulation in test [2] was -1.1% (inactive). Moreover, the viability decrease in test [3] is -7.35% (inactive). In test [4], the tube area decrease is -4.4% (inactive). The GLP1 secretion stimulation in test [5] was -0.7% (inactive). Moreover, the inhibition of viability in test [6] is -1.4% (inactive). The values for the viability decrease (inhibition) in test [7] and in [8] were -19.9% (inactive) and 4.15% (inactive), respectively. The remaining NAD in [9] is 10 nM (inactive).

For `NC(=O)C(c1ccccc1)(c1ccccc1)[C@@H]1CCN(CCc2ccc3c(c2)CCO3)C1`, the nuclear beta-catenin stimulation in test [1] (at 10 µM) is 0.1% (inactive); in [1] (stimulation, at 2 µM) it was 1.7%. Also, the insulin secretion stimulation in test [2] is 16% (inactive). Besides, the viability decrease in test [3] was -129% (inactive). In addition, in test [4], the tube area decrease is 25.4% (inactive). Moreover, the GLP1 secretion stimulation in test [5] was 0.9% (inactive). Also, in [6], the inhibition of viability is 35.1% (inactive). Also, the viability decrease (inhibition) in [7] was 22.8% (inactive); in [8] it was 12.4% (inactive). In addition, the z-score is -1.84 (inactive) in [10] (setting [13]) and -1.37 in test [10] (setting [14]). Moreover, the remaining NAD in test [9] was 10 nM (inactive). Moreover, the luciferase signal in test [11] was 108 AU (inactive).

As to `O=C(OCCOCCO)c1ccccc1Nc1cccc(C(F)(F)F)c1`, the survival in test [12] is 2.08 (inactive). Moreover, the nuclear beta-catenin stimulation was -1.7% (inactive) in [1] (at 10 µM) and -0.5% in test [1] (stimulation, at 2 µM). Moreover, in test [2], the insulin secretion stimulation is 0.3% (inactive). In addition, the viability decrease in test [3] was 79.4% (active). In addition, the tube area decrease in test [4] is 13.5% (inactive). For the same compound, in test [5], the GLP1 secretion stimulation was -1.6% (inactive). For the same compound, the inhibition of viability in test [6] was 81.8% (active). Besides, the viability decrease (inhibition) in test [7] is 54.2% (active); in test [8] it was 45.7% (inactive). Besides, the z-score was 0.681 (inactive) in test [10] (setting [13]) and 0.111 in test [10] (setting [14]).

Take `CCN(CC)C(=O)Nc1ccc(OCC(O)CNC(C)(C)C)c(C(C)=O)c1` (stereo not drawn): the nuclear beta-catenin stimulation is -1.9% (inactive) in test [1] (at 10 µM) and -0.3% in test [1] (stimulation, at 2 µM). Moreover, the insulin secretion stimulation in test [2] was 9.4% (inactive). Besides, the viability decrease in test [3] is 0.3% (inactive). Moreover, in test [4], the tube area decrease was -7.8% (inactive). Besides, the GLP1 secretion stimulation in test [5] was -4.8% (inactive). Besides, in [6], the inhibition of viability is 12% (inactive). Also, the viability decrease (inhibition) is 4.9% (inactive) in test [7] and -3.6% (inactive) in test [8]. Further, the z-score in test [10] (setting [13]) was 1.68 (inactive); in [10] (setting [14]), 0.098.

For the compound `CC(CN(C)C)C(C)(O)Cc1ccc(Cl)cc1` (stereo not drawn), the nuclear beta-catenin stimulation in test [1] (at 10 µM) is -2% (inactive); in [1] (stimulation, at 2 µM), -0.8%. In [2], the insulin secretion stimulation was 7.5% (inactive). For the same compound, in [3], the viability decrease is -15% (inactive). In test [4], the tube area decrease is 7.9% (inactive). Also, in [5], the GLP1 secretion stimulation was -2% (inactive). In addition, the inhibition of viability in test [6] was 17.4% (inactive). Besides, the viability decrease (inhibition) in test [7] was -0.8% (inactive); in [8], -9.1% (inactive). In addition, the z-score is 0.453 (inactive) in [10] (setting [13]) and -0.0123 in test [10] (setting [14]).

As for `Clc1cc(Cl)c(OCC#CI)cc1Cl`, the nuclear beta-catenin stimulation was 62.3% (active) in test [1] (at 10 µM) and 21.7% in test [1] (stimulation, at 2 µM). The insulin secretion stimulation in [2] was 9.6% (inactive). The viability decrease in [3] was 93.8% (active). For the same compound, the tube area decrease in test [4] was 106% (active). In addition, in [5], the GLP1 secretion stimulation was -0.7% (inactive). Also, the inhibition of viability in test [6] was 92% (active). In addition, the viability decrease (inhibition) in test [7] is 100% (active); in test [8], 98.1% (active). Also, the z-score in test [10] (setting [13]) is -0.965; in test [10] (setting [14]) it was 8.41.
